Among the data in the emibetuzumab library of Makowski et al. (2022) are antigen binding call values, retold here.

The labels stand for the following.
B1: VH:VL chains; a variant is named by its letters at X, in order (parent)
chain 1: QVQLVQSGAEVKKPGASVKVSCKASGYTFTDYXMHWVRQAPGQGLEWMGXVNPNXXXTTYNQKFEGRVTMTTDTSTSTAYMELRSLRSDDTAVYYCARXNXLDXWGQGTTVTVSS
chain 2: DIQMTQSPSSLSASVGDRVTITCSVSSSVSSIYLHWYQQKPGKAPKLLIYSTSNLASGVPSRFSGSGSGTDFTLTISSLQPEDFATYYCQVYSGYPLTFGGGTKVEIK

The list shows a part of the results. The true hit rate is not given.

The assay covers variants of B1. The assay can be described thus: yeast display scFab, FACS + sequencing. The settings on record: with MET. Summed up: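 Two magnetic rounds on Protein A beads coated with HGFR-Fc, followed by FACS, were used to enrich a yeast surface scFab library mutated in the heavy-chain CDRs. FACS gated the top 50% antigen-positive cells after 3 h labelling at room temperature with 1 nM HGFR-Fc and anti-Myc in PBSB plus 1% milk. Binding to the antigen was scored positive when a sequence occurred in both antigen-positive samples from deep sequencing and negative when it occurred only in the input.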
Turning to YRARSAGA, the antigen binding call is reported as “binds”.

On to DRAGDSGA, for which the antigen binding call is recorded as “no binding”.

As for YRGANSGA, the antigen binding call is recorded as “no binding”.

On to DEGGDAGD, for which the antigen binding call is reported as “no binding”.

With VAEKGDAA, the antigen binding call is on record as “no binding”.

In the case of VEKGGDWD, the antigen binding call was “no binding”.

FKGEGDVY: the antigen binding call is recorded as “no binding”.

Consider VKTGGDVA, for which the antigen binding call is given as “no binding”.

Regarding YRAGASGA, the antigen binding call is on record as “binds”.

In the case of YRKEAAAA, the antigen binding call is recorded as “binds”.

On to DAKEGAAA, for which the antigen binding call was “no binding”.

With YRKGSAAA, the antigen binding call was “binds”.

Turning to YRKEGAAA, the antigen binding call is on record as “binds”.

With VAEAAVGD, the antigen binding call is reported as “no binding”.

Consider AETKGDWV, for which the antigen binding call was “no binding”.

In the case of VEGTSAVY, the antigen binding call is “no binding”.

In the case of VKKEDDVV, the antigen binding call is listed as “no binding”.

Regarding VEGGGFAY, the antigen binding call is given as “no binding”.

With VRGGGAWV, the antigen binding call is on record as “binds”.

Regarding VRGTGAVY, the antigen binding call was “no binding”.

As for VRAGGAWV, the antigen binding call is “binds”.

Consider VRGGGAAV, for which the antigen binding call was “binds”.

Take VRGGGAAY: the antigen binding call was “binds”.

With VRAGGDWV, the antigen binding call is “no binding”.

As to VAGGGAAV, the antigen binding call was “no binding”.

For VREGAAAV, the antigen binding call is reported as “no binding”.

With VRGAGAWV, the antigen binding call was “no binding”.

Consider DTTGSAVV, for which the antigen binding call is “no binding”.

Take FTGTSDLY: the antigen binding call is recorded as “no binding”.

On to FRGRGSWS, for which the antigen binding call was “binds”.

Consider FRGRDFGS, for which the antigen binding call is listed as “no binding”.

On to FRGRDSWS, for which the antigen binding call is “binds”.

For the variant FRGRGAWS, the antigen binding call is listed as “binds”.

FEATASWS: the antigen binding call was “no binding”.

As for FRGRDYGS, the antigen binding call is listed as “no binding”.

In the case of FRGRGSVS, the antigen binding call was “binds”.

With AGGGNDGA, the antigen binding call is given as “no binding”.

In the case of VTGGDDWY, the antigen binding call is on record as “no binding”.

Regarding AARADAVV, the antigen binding call was “no binding”.

With FRGRGAGS, the antigen binding call is given as “binds”.

Consider FRGRGSLS, for which the antigen binding call is “binds”.

Turning to FRGRGFLS, the antigen binding call is recorded as “no binding”.

For the variant FRGRGDLS, the antigen binding call is listed as “no binding”.

Turning to FRGRGALS, the antigen binding call is reported as “binds”.

Regarding FRGRGAAS, the antigen binding call is recorded as “binds”.

In the case of SGKKSSGV, the antigen binding call was “no binding”.

Turning to VEGTSAVF, the antigen binding call was “no binding”.

For FRGRASLS, the antigen binding call was “binds”.

YRRRGFGY: the antigen binding call was “binds”.

As for YRRRGAGY, the antigen binding call is on record as “binds”.

On to YAAKSDGY, for which the antigen binding call is “no binding”.

As to DRERGDGY, the antigen binding call is recorded as “no binding”.

In the case of YRRRGVGY, the antigen binding call is reported as “binds”.

For YRRRGDGY, the antigen binding call is given as “binds”.

As for FAAAGFVA, the antigen binding call is reported as “no binding”.

Take VKREAVGV: the antigen binding call is on record as “no binding”.

As to YRRRGSGY, the antigen binding call is “binds”.

For the variant YRRRGFGS, the antigen binding call is recorded as “binds”.

As for DREEGAGS, the antigen binding call was “no binding”.

For the variant VREGDYLS, the antigen binding call was “no binding”.

For the variant SRTRGFGS, the antigen binding call is listed as “no binding”.

YAREAALS: the antigen binding call is on record as “no binding”.

As to YRTRGALS, the antigen binding call is reported as “binds”.

Turning to VRTRGALS, the antigen binding call was “binds”.

Take YRTGAALS: the antigen binding call is recorded as “binds”.

Regarding DAEESDGA, the antigen binding call is reported as “no binding”.

As for DGTKSYGV, the antigen binding call is “no binding”.

Regarding VTGGDDWV, the antigen binding call was “no binding”.

For FKTGGAAV, the antigen binding call is given as “binds”.

Consider YTTGGAAV, for which the antigen binding call is “no binding”.

FKTKSDAV: the antigen binding call is on record as “no binding”.

With FAEGAAAV, the antigen binding call is listed as “no binding”.

Turning to DKTGDAAV, the antigen binding call is “no binding”.

Regarding FKTESAAV, the antigen binding call is “binds”.

With AKTKSDVA, the antigen binding call was “no binding”.

As to DATGGDVY, the antigen binding call is recorded as “no binding”.

VAEKGDWY: the antigen binding call is on record as “no binding”.

Consider FRTGDSVD, for which the antigen binding call was “binds”.

Turning to FGKEDSVD, the antigen binding call is reported as “no binding”.

As to FATTDSVD, the antigen binding call was “no binding”.

Regarding FRTGDSWD, the antigen binding call is given as “binds”.

On to YARADDVA, for which the antigen binding call was “no binding”.

Regarding YRRKGSSS, the antigen binding call was “binds”.

Consider VEAGDSSS, for which the antigen binding call is listed as “no binding”.

In the case of VKAGDAWS, the antigen binding call is recorded as “no binding”.

In the case of VKAGDSSS, the antigen binding call is “binds”.

For the variant FGAKGSSS, the antigen binding call was “no binding”.

With YRAKGSSS, the antigen binding call is “binds”.

For YRAGDSSS, the antigen binding call is on record as “binds”.

For SEGTSAVF, the antigen binding call was “no binding”.

For DTKAASSS, the antigen binding call was “no binding”.

Take DKERGDLV: the antigen binding call is reported as “no binding”.

For the variant DTRTAYGF, the antigen binding call was “no binding”.

For YRAEGSSS, the antigen binding call was “binds”.

In the case of YRAKSSSS, the antigen binding call is “binds”.

On to VKGRADVF, for which the antigen binding call was “no binding”.

As to YRAGGSSY, the antigen binding call is reported as “binds”.

Consider DRGGDDWY, for which the antigen binding call is “no binding”.

Turning to ARGKASSY, the antigen binding call is reported as “no binding”.

Regarding DRGGDDVY, the antigen binding call is reported as “no binding”.

In the case of DREEGSSY, the antigen binding call is “no binding”.

As for YRGGDSSY, the antigen binding call is listed as “binds”.

Take YRGGDDLY: the antigen binding call is given as “no binding”.

For the variant YRGGDSAY, the antigen binding call is “binds”.

For the variant YAGGDFAY, the antigen binding call is reported as “no binding”.

Take DRREGYGA: the antigen binding call is listed as “no binding”.
